# Measurements as given in PubChem BioAssay (EPA / NIEHS).
# Results filed as inconclusive are left out. The source holds several records for some structures; these can differ, active in one and inactive in another. Calls of active or inactive are those of the source. Rule for the calls, unless noted: active = hit-call score of the fitted dose curve at least 0.9, where 1 is the maximum; inconclusive = response in the unintended direction; inactive = score below 0.9.
# How the values were obtained:
# [1] = system: Sodium/Iodide Symporter (NIS), SLC5A5 (gene 6528); experiment: CPHEA_Stoker_NIS_Inhibition_RAIU: CPHEA's Radioactive Iodide Uptake (RAIU) Assay for Sodium/Iodide Symporter (NIS) Inhibition, Stoker and Laws Labs (AID 2283841)
# In short: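 hNIS-HEK293T-EPA cells incubated 2 h at room temperature with compound (0.001–100 uM, 0.5% DMSO) and 329 pM final 125I in HBSS/10 mM HEPES, pH 7.4. Intracellular 125I counted; normalised to DMSO maximal uptake, triplicate, three biological replicates.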
# [2] = CPHEA_Stoker_NIS_Cytotoxicity: Cytotoxicity Assessment for CPHEA's Radioactive Iodide Uptake (RAIU) Assay for Sodium/Iodide Symporter (NIS) Inhibition, Stoker and Laws Labs (AID 2283897);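 for AC50: active means loss of ATP signal versus DMSO meaning cytotoxicity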
# In short: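 hNIS-HEK293T-EPA cells, human NIS expressed in HEK293T, treated 2 h with chemicals (0.001–100 uM, 0.5% final DMSO). ATP content read by CellTiter-Glo luminescence; loss of signal analysed relative to DMSO.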
# [3] = ATG_M_61_XSP2: Attagene TRANS-FACTORIAL Multi-Species (XSP2) HepG2 Assay for M61 Transcription Factor (Internal Marker) (AID 2283835; active = hit-call score of the fitted dose curve at least 0.9, where 1 is the maximum; inactive = score below 0.9;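 note: reporter mRNA of an internal background marker read by RT-PCR and capillary electrophoresis; active means a rise in signal above the DMSO baseline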)
# In short: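 HepG2 cells transiently transfected with multiple GAL4-UAS reporter units; 3 nM 6-alpha-fluorotestosterone and 1.5 nM norgestrel present to stimulate androgen receptor. After 24 h compound exposure, reporter mRNA measured by RT-PCR and capillary electrophoresis fluorescence, gain-of-signal versus DMSO baseline.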
# [4] = biological target: zebrafish Thyroid Hormone Receptor beta (TRb), thrb (gene 30607) (UniProt Q9PVE4); experiment: ATG_zfTRb_XSP2: Attagene TRANS-FACTORIAL Multi-Species (XSP1) HepG2 Assay for zebrafish Thyroid Hormone Receptor beta (TRb) (AID 2283836)
# zebrafish Thyroid Hormone Receptor beta (TRb), thrb (gene 30607), sequence (Q9PVE4 whole entry, looked up, the tested form may be a part): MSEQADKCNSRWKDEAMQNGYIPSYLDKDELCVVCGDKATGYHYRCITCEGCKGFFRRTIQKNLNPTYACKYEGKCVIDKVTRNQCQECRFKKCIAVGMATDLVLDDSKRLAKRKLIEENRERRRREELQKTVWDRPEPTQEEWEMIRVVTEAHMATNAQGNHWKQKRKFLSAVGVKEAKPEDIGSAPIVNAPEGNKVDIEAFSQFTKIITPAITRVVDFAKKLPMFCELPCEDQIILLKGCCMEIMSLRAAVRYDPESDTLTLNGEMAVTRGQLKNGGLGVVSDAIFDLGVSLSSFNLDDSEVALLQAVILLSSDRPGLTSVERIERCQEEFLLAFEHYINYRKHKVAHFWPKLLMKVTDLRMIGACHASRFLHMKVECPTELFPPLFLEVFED
# In short: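 HepG2 cells transiently transfected with chimeric zebrafish TRb-GAL4 reporter units, dosed 24 h with 3 nM 6-alpha-fluorotestosterone and 1.5 nM norgestrel present. Reporter mRNA quantified by RT-PCR and capillary electrophoresis; gain fitted against DMSO.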
# [5] = ATG_XTT_Cytotoxicity_XSP2: Cytotoxicity Assessment in the Attagene TRANS-FACTORIAL Multi-Species (XSP2) HepG2 Assay (AID 2283837)
# In short: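 HepG2 cells, transiently transfected with multiple reporter constructs, exposed to chemical for 24 h. Cell number assessed with XTT fluorescence read-out; loss of signal fitted relative to DMSO.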
# [6] = biological target: human Thyroid hormone Receptor alpha (TRa), THRA (gene 7067) (UniProt P10827); experiment: ATG_hTRa_XSP2: Attagene TRANS-FACTORIAL Multi-Species (XSP2) HepG2 Assay for human Thyroid hormone Receptor alpha (TRa) (AID 2283838)
# human Thyroid hormone Receptor alpha (TRa), THRA (gene 7067), sequence (P10827 whole entry, looked up, the tested form may be a part): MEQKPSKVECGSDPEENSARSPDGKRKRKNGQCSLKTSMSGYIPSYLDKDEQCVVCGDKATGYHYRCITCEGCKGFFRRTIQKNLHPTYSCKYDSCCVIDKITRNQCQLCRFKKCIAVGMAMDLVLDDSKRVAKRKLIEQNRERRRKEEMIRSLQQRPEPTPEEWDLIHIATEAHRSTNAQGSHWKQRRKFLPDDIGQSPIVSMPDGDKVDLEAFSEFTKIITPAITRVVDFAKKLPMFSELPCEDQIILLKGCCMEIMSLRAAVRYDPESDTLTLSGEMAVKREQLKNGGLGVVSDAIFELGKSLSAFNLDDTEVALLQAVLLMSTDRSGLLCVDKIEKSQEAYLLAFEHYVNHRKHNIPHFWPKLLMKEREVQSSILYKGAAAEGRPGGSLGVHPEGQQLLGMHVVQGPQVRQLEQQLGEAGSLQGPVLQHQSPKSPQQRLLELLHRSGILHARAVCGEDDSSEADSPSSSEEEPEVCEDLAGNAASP
# In short: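 HepG2 cells were transiently transfected with GAL4-UAS reporter units for chimeric human TRa-Gal4 and dosed for 24 hours, with 3 nM 6-alpha-fluorotestosterone and 1.5 nM norgestrel present. Reporter mRNA was quantified by RT-PCR, FAM labelling and capillary electrophoresis, with gain of signal fitted versus DMSO.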
# [7] = biological target: human Thyroid hormone Receptor beta (TRb), THRB (gene 7068) (UniProt P10828); experiment: ATG_hTRb_XSP2: Attagene TRANS-FACTORIAL Multi-Species (XSP2) HepG2 Assay for human Thyroid hormone Receptor beta (TRb) (AID 2283840);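 note: actives raise reporter mRNA so potency reflects agonist-like gain of signal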
# human Thyroid hormone Receptor beta (TRb), THRB (gene 7068), sequence (P10828 whole entry, looked up, the tested form may be a part): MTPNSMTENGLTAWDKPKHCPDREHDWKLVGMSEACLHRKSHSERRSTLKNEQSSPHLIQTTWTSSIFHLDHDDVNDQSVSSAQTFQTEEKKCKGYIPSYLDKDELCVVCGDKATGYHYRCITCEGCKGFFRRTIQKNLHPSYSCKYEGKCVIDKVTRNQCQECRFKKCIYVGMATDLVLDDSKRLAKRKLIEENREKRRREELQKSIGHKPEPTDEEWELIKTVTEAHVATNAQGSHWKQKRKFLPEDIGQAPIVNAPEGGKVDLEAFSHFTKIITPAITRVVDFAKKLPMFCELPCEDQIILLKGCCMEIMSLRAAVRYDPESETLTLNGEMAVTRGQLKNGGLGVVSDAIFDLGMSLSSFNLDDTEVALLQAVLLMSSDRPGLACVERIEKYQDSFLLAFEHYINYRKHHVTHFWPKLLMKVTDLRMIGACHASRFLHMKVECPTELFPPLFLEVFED
# In short: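 Activity of exogenous human TRb–Gal4 fusion measured by reporter mRNA from RT-PCR and capillary electrophoresis, 24 h after dosing transfected HepG2. 6-alpha-fluorotestosterone (3 nM) and norgestrel (1.5 nM) present. Gain-of-signal fit relative to DMSO.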
# [8] = CEETOX_H295R_11DCORT_noMTC: CeeTox H295R High-throughput Steroidogenesis Assay for 11-Deoxycortisol (11DCORT), maximum tolerated concentration (MTC) filtered results only (AID 2283911; active = hit-call score of the fitted dose curve at least 0.9, where 1 is the maximum; inactive = score below 0.9); conditions: actives raise or lower the signal
# In short: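 Values carry no filtering for maximum tolerated concentration: medium from forskolin-primed (10 uM, 48 h) H295R cells after 48 h chemical exposure (0.1% DMSO) was MTBE-extracted, and 11-deoxycortisol quantified by reverse-phase HPLC-MS/MS. Fitting was bidirectional against DMSO.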
# [9] = CEETOX_H295R_OHPREG_noMTC: CeeTox H295R High-throughput Steroidogenesis Assay for OH-Pregnenolone (OHPREG), maximum tolerated concentration (MTC) filtered results only (AID 2283912; active = hit-call score of the fitted dose curve at least 0.9, where 1 is the maximum; inactive = score below 0.9); conditions: actives raise or lower the signal
# In short: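 H295R human adrenal cells, forskolin-prestimulated (10 uM, 48 h), then exposed to test chemical in 0.1% DMSO for 48 h. 17alpha-hydroxypregnenolone in medium measured by HPLC-MS/MS after MTBE extraction; bidirectional fit versus DMSO, concentrations not MTC-filtered.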
# [10] = CEETOX_H295R_OHPROG_noMTC: CeeTox H295R High-throughput Steroidogenesis Assay for OH-Progesterone (OHPROG), maximum tolerated concentration (MTC) filtered results only (AID 2283914; active = hit-call score of the fitted dose curve at least 0.9, where 1 is the maximum; inactive = score below 0.9); conditions: actives raise or lower the signal
# In short: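 H295R human adrenal cells prestimulated 48 h with 10 uM forskolin, then exposed 48 h to test chemical (0.1% DMSO final). Medium 17alpha-hydroxyprogesterone extracted with MTBE, quantified by HPLC-MS/MS; bidirectional fit versus DMSO, concentrations not MTC-filtered.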
# [11] = CEETOX_H295R_CORTISOL_noMTC: CeeTox H295R High-throughput Steroidogenesis Assay for Cortisol, maximum tolerated concentration (MTC) filtered results only (AID 2283916; active = hit-call score of the fitted dose curve at least 0.9, where 1 is the maximum; inactive = score below 0.9); conditions: actives raise or lower the signal
# In short: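 H295R adrenal cells were pre-stimulated 48 h with 10 uM forskolin, then exposed 48 h to test chemical in 0.1% DMSO. Medium cortisol was measured by MTBE extraction and HPLC-MS/MS; bidirectional fit versus DMSO, concentrations not MTC-filtered.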
# [12] = CEETOX_H295R_CORTIC_noMTC: CeeTox H295R High-throughput Steroidogenesis Assay for Corticosterone (CORTIC), maximum tolerated concentration (MTC) filtered results only (AID 2283917; active = hit-call score of the fitted dose curve at least 0.9, where 1 is the maximum; inactive = score below 0.9); conditions: actives raise or lower the signal
# In short: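 H295R, 10 uM forskolin prestim 48 h → test chem (0.1% DMSO final) 48 h → media MTBE extraction → HPLC-MS/MS corticosterone. Bidirectional fit vs DMSO baseline; no MTT-based MTC filtering.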
# [13] = CEETOX_H295R_DOC_noMTC: CeeTox H295R High-throughput Steroidogenesis Assay for DOC, maximum tolerated concentration (MTC) filtered results only (AID 2283918; active = hit-call score of the fitted dose curve at least 0.9, where 1 is the maximum; inactive = score below 0.9); conditions: actives raise or lower the signal
# In short: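 H295R cells prestimulated 48 h with 10 uM forskolin, then exposed 48 h to test chemical (0.1% DMSO final). Medium 11-deoxycorticosterone extracted with MTBE, quantified by HPLC-MS/MS; bidirectional fit versus DMSO, concentrations not MTC-filtered.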
# [14] = CEETOX_H295R_ESTRADIOL_noMTC: CeeTox H295R High-throughput Steroidogenesis Assay for Estradiol, maximum tolerated concentration (MTC) filtered results only (AID 2283919; active = hit-call score of the fitted dose curve at least 0.9, where 1 is the maximum; inactive = score below 0.9); conditions: actives raise or lower the signal
# In short: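 H295R human adrenal cells pre-stimulated 48 h with 10 uM forskolin, then exposed 48 h to chemical (0.1% DMSO final). Estradiol in medium measured by HPLC-MS/MS after MTBE extraction and dansyl derivatization; bidirectional fit versus DMSO, concentrations not MTT-filtered.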
# [15] = CEETOX_H295R_PROG_noMTC: CeeTox H295R High-throughput Steroidogenesis Assay for Progesterone (PROG), maximum tolerated concentration (MTC) filtered results only (AID 2283920; active = hit-call score of the fitted dose curve at least 0.9, where 1 is the maximum; inactive = score below 0.9); conditions: actives raise or lower the signal
# In short: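 H295R human adrenal cells were prestimulated 48 h with 10 uM forskolin, then exposed 48 h to test chemical (0.1% DMSO final). Progesterone in medium was quantified by HPLC-MS/MS; bidirectional fitting versus DMSO, concentrations not MTC-filtered.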
# [16] = CEETOX_H295R_ESTRONE_noMTC: CeeTox H295R High-throughput Steroidogenesis Assay for Estrone, maximum tolerated concentration (MTC) filtered results only (AID 2283921; active = hit-call score of the fitted dose curve at least 0.9, where 1 is the maximum; inactive = score below 0.9); conditions: actives raise or lower the signal
# In short: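 H295R cells prestimulated 48 h with 10 uM forskolin, then exposed 48 h to chemical in 0.1% DMSO; medium estrone measured by HPLC-MS/MS after MTBE extraction and dansyl derivatization, fitted bidirectionally versus DMSO without MTT-based MTC filtering.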
# PGR (gene 5241) = PGR (gene 5241) (UniProt P06401); experiment: TOX21_PR_BLA_Followup_Antagonist_ratio: Tox21 HEK293 Progesterone Receptor (PR) Antagonism Beta-lactamase Follow-Up Assay, Ratio (AID 2283934)
# PGR (gene 5241), sequence (P06401 whole entry, looked up): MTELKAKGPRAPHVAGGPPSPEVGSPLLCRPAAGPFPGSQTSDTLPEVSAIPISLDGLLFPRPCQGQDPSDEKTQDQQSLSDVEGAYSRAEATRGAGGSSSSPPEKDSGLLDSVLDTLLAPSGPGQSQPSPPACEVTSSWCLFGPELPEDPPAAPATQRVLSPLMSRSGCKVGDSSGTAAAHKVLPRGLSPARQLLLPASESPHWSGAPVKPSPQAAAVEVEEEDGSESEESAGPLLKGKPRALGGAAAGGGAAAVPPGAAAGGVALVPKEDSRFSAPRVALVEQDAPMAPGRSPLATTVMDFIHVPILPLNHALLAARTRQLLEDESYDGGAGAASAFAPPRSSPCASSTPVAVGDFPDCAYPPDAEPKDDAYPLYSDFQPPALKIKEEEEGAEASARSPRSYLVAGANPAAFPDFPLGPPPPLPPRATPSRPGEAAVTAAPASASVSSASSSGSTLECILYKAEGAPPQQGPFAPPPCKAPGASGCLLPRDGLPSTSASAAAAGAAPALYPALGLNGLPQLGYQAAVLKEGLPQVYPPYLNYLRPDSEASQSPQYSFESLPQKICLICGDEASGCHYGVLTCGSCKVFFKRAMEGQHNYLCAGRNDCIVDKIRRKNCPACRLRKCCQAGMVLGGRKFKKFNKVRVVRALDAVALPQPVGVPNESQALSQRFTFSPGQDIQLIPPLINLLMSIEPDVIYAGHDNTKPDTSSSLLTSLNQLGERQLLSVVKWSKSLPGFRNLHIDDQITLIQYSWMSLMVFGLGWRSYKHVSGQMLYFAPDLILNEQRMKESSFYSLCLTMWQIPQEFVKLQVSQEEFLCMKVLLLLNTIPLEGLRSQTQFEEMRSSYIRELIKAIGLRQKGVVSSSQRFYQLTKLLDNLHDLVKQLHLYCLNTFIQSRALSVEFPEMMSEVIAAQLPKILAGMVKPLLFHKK
# In short: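 PR-UAS-bla HEK293T cells, 3,000/well in 2% charcoal-stripped FBS, given compound plus 1nM R5020 agonist for 16 hr at 37C. Beta-lactamase FRET substrate 2 hours, ratio cleaved/uncleaved fluorescence; viability by CellTiter-Glo in same wells.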
# [17] = biological target: frog Thyroid hormone Receptor alpha (TRa), thra-a (gene 397942) (UniProt P15204); experiment: ATG_frTRa_XSP2: Attagene TRANS-FACTORIAL Multi-Species (XSP2) HepG2 Assay for frog Thyroid hormone Receptor alpha (TRa) (AID 2283839);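 for AC50: AC50 reflects induction of frog TRa-driven reporter mRNA above DMSO baseline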
# frog Thyroid hormone Receptor alpha (TRa), thra-a (gene 397942), sequence (P15204 whole entry, looked up, the tested form may be a part): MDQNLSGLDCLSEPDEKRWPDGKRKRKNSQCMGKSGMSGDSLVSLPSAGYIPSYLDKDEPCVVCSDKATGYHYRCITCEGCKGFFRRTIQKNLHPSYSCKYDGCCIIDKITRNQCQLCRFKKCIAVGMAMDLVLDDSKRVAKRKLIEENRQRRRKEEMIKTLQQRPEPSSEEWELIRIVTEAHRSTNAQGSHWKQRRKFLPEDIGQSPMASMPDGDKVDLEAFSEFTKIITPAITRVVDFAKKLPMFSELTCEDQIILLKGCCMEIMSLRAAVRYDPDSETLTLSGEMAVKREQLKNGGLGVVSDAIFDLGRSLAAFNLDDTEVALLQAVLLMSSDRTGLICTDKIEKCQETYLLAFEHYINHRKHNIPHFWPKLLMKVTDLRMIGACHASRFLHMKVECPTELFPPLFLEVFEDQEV
# In short: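 Reporter transcripts were measured by RT-PCR with capillary electrophoresis after 24 h dosing of HepG2 carrying transiently transfected multi-reporter units, including a chimeric frog TRa-GAL4 construct. Activity was taken as increase over DMSO vehicle.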
smiles,measurement,setting,value
ClC1=C(Cl)C2(Cl)C3C(Cl)C(Cl)CC3C1(Cl)C2(Cl)Cl (centres undefined),outcome,[1],inactive
same,AC50,[2],9.92 µM (active)
OCC(F)(F)OC(F)(F)C(F)(F)OC(F)(F)C(F)(F)OC(F)(F)CO,outcome,[1],inactive
CCCCc1ccc(O)cc1,outcome,[3],inactive
same,outcome,[4],inactive
same,outcome,[5],inactive
same,outcome,[6],inactive
same,AC50,[7],31 µM (active)
same,outcome,[7],inactive
same,outcome,[1],inactive
same,outcome,[2],inactive
OCC(F)(F)OC(F)(F)C(F)(F)OC(F)(F)C(F)(F)OC(F)(F)F,outcome,[1],inactive
CC(C)(C)N(NC(=O)c1ccc(Cl)cc1)C(=O)c1ccccc1,outcome,[1],inactive
same,outcome,[2],inactive
O=P(OCC(Br)CBr)(OCC(Br)CBr)OCC(Br)CBr (centres undefined),outcome,[1],inactive
O=c1ssc(Cl)c1Cl,AC50,[1],9.92 µM (active)
same,AC50,[2],80.9 µM (active)
CCOc1ccc(C(C)(C)COCc2cccc(Oc3ccccc3)c2)cc1,AC50,[8],13.1 µM (active)
same,outcome,[9],inactive
same,AC50,[10],13.2 µM (active)
same,outcome,[11],inactive
same,outcome,[12],inactive
same,outcome,[13],inactive
same,outcome,[14],inactive
same,outcome,[15],inactive
same,outcome,[16],inactive
CCCCC(CC)COP(=O)(Oc1ccccc1)Oc1ccccc1 (centres undefined),outcome,[1],inactive
same,outcome,[2],inactive
O=NN1CCCC1,outcome,[1],inactive
same,outcome,[2],inactive
CO/N=C(/C(=O)OC)c1ccccc1COc1ccccc1C,AC50,[1],7.83 µM (active)
same,outcome,[2],inactive
same,AC50,PGR (gene 5241),37.1 µM (active)
O=S1(=O)OCC2C(CO1)C1(Cl)C(Cl)=C(Cl)C2(Cl)C1(Cl)Cl (centres undefined),outcome,[2],inactive
same,AC50,PGR (gene 5241),24.2 µM (active)
O=[N+]([O-])c1ccc(Cl)c(Cl)c1,outcome,[2],inactive
CCOP(=S)(OCC)SCSc1ccc(Cl)cc1,AC50,PGR (gene 5241),9.94 µM (active)
O=S(=O)(c1ccc(O)cc1)c1ccc(O)cc1,outcome,[3],inactive
same,outcome,[4],inactive
same,outcome,[5],inactive
same,outcome,[6],inactive
same,AC50,[17],100 µM (active)
same,outcome,[7],inactive
c1ccc2c(c1)Nc1ccccc1S2,outcome,[3],inactive
same,outcome,[4],inactive
same,outcome,[5],inactive
same,outcome,[6],inactive
same,outcome,[17],inactive
same,outcome,[7],inactive
